# Measurements reported in PubChem BioAssay (NCATS).
# Records with an inconclusive call do not appear. A number with no mark means an inactive call. Calls of active or inactive are those of the source. Calls come from the whole dose curve; as a rule, active = well fitted inhibition curve with a large enough effect; inconclusive = small, poorly fitted or top-dose-only effect; inactive = no such curve, though single readings can be large or run the other way.
# Target: Cytochrome P450 2C9 (Homo sapiens) (UniProt P11712)
# Sequence (P11712 whole entry, looked up): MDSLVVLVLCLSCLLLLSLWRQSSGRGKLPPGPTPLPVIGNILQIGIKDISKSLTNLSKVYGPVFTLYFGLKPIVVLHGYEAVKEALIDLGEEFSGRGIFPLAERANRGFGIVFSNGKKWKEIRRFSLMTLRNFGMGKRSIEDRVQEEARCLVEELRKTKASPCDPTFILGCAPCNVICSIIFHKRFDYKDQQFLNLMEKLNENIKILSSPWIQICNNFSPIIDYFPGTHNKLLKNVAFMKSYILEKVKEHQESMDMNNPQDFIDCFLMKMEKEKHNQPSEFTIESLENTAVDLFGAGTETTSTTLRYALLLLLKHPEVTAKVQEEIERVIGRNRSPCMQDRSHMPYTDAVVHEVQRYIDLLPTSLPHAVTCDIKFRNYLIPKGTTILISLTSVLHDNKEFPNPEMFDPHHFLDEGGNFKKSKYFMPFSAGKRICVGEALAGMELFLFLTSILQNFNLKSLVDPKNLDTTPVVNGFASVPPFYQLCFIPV
# Assay: qHTS Assay for Inhibitors and Substrates of Cytochrome P450 2C9 (AID 883); note: nearly all actives have a fitted effect of over 60% in size
# Settings: recombinant CYP2C9, luciferin-H luminescence, 60 min; series mostly up to 11.4 µM; activity change, negative = inhibition: at the top concentration
# How it was run: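 CYP2C9 deoxyluciferin hydroxylation, 37C, 60 min with NADPH regeneration; 10nM enzyme, 100uM Luciferin-H (KM). Glo detection reagent stopped reaction; luminescence normalized to sulphaphenazole (57uM) full inhibition.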
# % is set by controls: 0 for no effect and ±100 for the full control effect; potency is the fitted concentration of half-maximal effect.
SMILES,Potency,"activity change, negative = inhibition [%]"
COc1ccc(O[C@H]2C=C[C@@H](c3ccccc3)O[C@H]2COC(=O)N2CCCCC2)cc1,2.51 µM (active),–
CCCNC(=O)OC[C@H]1O[C@@H](CCO/N=C\[C@@H](NS(=O)(=O)c2ccc(C)cc2)[C@H](C)/C=C\CC(=O)OC)C=C[C@@H]1Oc1ccc(OC)cc1,3.98 µM (active),–
CO[C@H]1COC(=O)C/C=C\[C@@H](C)COC(=O)[C@H]2CCCN2C(=O)C/C=C\[C@H]1C,–,30.6
C#CCCCO/N=C1/[C@H]2O[C@@H]2[C@@H](O)[C@H]2[C@H]1CCn1c(=O)n(Cc3cc4c(cc3Cl)OCO4)c(=O)n12,–,31.6
C[C@@H](c1ccccc1)N1C(=O)[C@H]2[C@@H]3[C@H](O)[C@H](O)CC(=O)[C@H]3CC[C@H]2C1=O,–,4.87

# Target: Cytochrome P450 3A4 (Homo sapiens) (UniProt P08684)
# Sequence (P08684 whole entry, looked up): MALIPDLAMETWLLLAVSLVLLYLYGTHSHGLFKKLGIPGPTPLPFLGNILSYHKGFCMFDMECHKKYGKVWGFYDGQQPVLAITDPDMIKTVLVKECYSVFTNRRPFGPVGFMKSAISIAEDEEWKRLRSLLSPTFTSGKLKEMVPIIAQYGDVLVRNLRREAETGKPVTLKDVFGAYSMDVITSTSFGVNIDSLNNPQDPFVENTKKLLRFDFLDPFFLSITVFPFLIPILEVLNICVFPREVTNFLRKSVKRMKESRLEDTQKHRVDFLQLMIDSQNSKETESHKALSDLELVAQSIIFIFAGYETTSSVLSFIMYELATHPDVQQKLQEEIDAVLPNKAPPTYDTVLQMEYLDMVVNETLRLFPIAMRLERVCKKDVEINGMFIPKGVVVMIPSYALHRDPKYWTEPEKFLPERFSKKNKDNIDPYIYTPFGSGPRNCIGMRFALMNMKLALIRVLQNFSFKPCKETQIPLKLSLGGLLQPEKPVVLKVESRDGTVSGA
# Assay: qHTS Assay for Inhibitors and Substrates of Cytochrome P450 3A4 (AID 884); note: nearly all actives have a fitted effect of over 50% in size
# Settings: recombinant CYP3A4, Luciferin-PPXE luminescence; series mostly up to 57.1 µM; activity change, negative = inhibition: at the top concentration
# How it was run: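 20 nM human CYP3A4 with 25 uM Luciferin-PPXE (at KM) in 200 mM KPO4, preincubated 10 min with compound; NADPH regeneration started a 60 min RT reaction. Luciferin detected by luminescence, normalized to 57 uM ketoconazole as full inhibition.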
SMILES,"activity change, negative = inhibition",Potency
COC(=O)[C@@H]1C[C@@]2(O)[C@H](O)[C@H](O)[C@H](O)C[C@H]2N1Cc1ccc(C)s1,-19.8%,–
CC(Cc1ccccc1)C(=O)N(C)Cc1ccccc1 (centres undefined),-15.9%,–
CN1C[C@@H]2C(c3ccc(C(F)(F)F)cc3)C3(c4ccccc4)CC2(C3)[C@H]1c1ccccc1 (some centres undefined),-28.8%,–
[C-]#[N+]/C(C#N)=C\c1cc(C(C)(C)C)c(O)c(C(C)(C)C)c1,–,3.98 µM (active)
CN(C)/C=N/c1cc(=O)[nH]c(=O)n1Cc1ccccc1,-4.96%,–
CC(C)Cn1c(N)c(C(=O)COC(=O)c2cc(C3CC3)nc3ccccc23)c(=O)n(C)c1=O,-20.4%,–
COC(=O)[C@@H]1C[C@@]2(O)[C@@H](O)[C@@H](O)[C@@H](O)C[C@H]2N1Cc1ccc(N2CCOCC2)cc1,-13.7%,–
COC(=O)c1ccc(C23CC4(C2)[C@H](CN(Cc2ccc(-c5ccccc5)cc2)[C@@H]4c2ccccc2)C3c2ccccc2)cc1 (some centres undefined),-26.6%,–
OB(O)c1ccc(Cl)s1,-11.6%,–
FC(F)(F)c1cccc(-c2noc(-c3cc(-c4ccccc4)c(C(F)(F)F)s3)n2)c1,-19.9%,–
OB(O)c1csc2ccccc12,-20.3%,–
Cc1cc(C(=O)O)sc1C(N)C(=O)O (centres undefined),-25.7%,–
CN(C)/C=N/c1cc(=O)n(Cc2ccccc2)c(=O)n1C,-19.8%,–
O=C(O)c1cc(C2CC2)nc2ccccc12,-21.3%,–
C/C(CCN1CCCc2nc(C)c(C)cc21)=N\OC[C@@H](O)COCc1ccco1,–,3.98 µM (active)
CC(Cc1ccccc1)C(=O)N1CCN(C)CC1 (centres undefined),-20%,–
CN(C)/C=N/c1cc(=O)n(C)c(=O)n1Cc1ccccc1,-26.8%,–

SMILES,"activity change, negative = inhibition",Potency
COC(=O)[C@@H]1C[C@@]2(O)[C@H](O)[C@H](O)[C@H](O)C[C@H]2N1Cc1cccc2ccccc12,-29.9%,–
Cn1c(=O)c(C(=O)COC(=O)c2cc(C3CC3)nc3ccccc23)c(N)n(Cc2ccccc2)c1=O,-15.2%,–
C#CC(C)OC(=O)C(C)NC(=O)c1ccccc1 (centres undefined),-13.5%,–
C[C@@]1(O)C(O)[C@@H](CO)O[C@H]1n1cnc2c(NC3CCCC3)nc(Cl)nc21 (some centres undefined),-29.2%,–
Cc1cc(N)c2cc(OCCOc3ccc4nc(C)cc(N)c4c3)ccc2n1,-0.402% [at 11.4 µM],–
c1ccc(-c2ccc(CN3C[C@@H]4C(c5ccccc5)C5(c6ccccc6)CC4(C5)[C@H]3c3ccccc3)cc2)cc1 (some centres undefined),7.2%,–
COC(=O)[C@@H]1C[C@@]2(O)[C@H](O)[C@H](O)[C@H](O)C[C@H]2N1CC1CC1,-14.1%,–
COC(=O)c1ccc(C(NC(=O)OCc2ccccc2)/C(C)=C/[C@@H](C)C(=O)N[C@@H](CO)Cc2ccccc2)cc1 (some centres undefined),–,3.16 µM (active)
CN1CCN(C(=O)c2nc3ccc(Cl)cc3[nH]2)CC1,-19%,–
CN1[C@H](Cc2ccccc2)C=C[C@]1(C)C(=O)NCC1CC1,-56.2%,–
CC(C)Cn1c(N)c(C(=O)COC(=O)c2cc(C(F)(F)F)nc3ccccc23)c(=O)n(C)c1=O,-9.49%,–
OB(O)c1ccc(B(O)O)cc1,-24.2%,–
O=Cc1ccc(B(O)O)cc1,-5.49%,–
Cn1c(=O)c(C(=O)COC(=O)c2cc(-c3ccccc3)nc3ccccc23)c(N)n(Cc2ccccc2)c1=O,-23.5%,–
COC(=O)[C@@H]1C[C@@]2(O)[C@H](O)[C@H](O)[C@H](O)C[C@H]2N1Cc1cc(F)ccc1F,-21.8%,–
O=C(O)c1cc(-c2ccco2)nc2ccccc12,-26.4%,–
Cn1c(N)cc(=O)n(Cc2ccccc2)c1=O,-42.5%,–
